The whole screen tested about 6,200 compounds, of which about 2,900 (47%) were called active. The set was probably picked from earlier hits. Some of the results follow. Unmarked numbers belong to inactive results. No stated cut-off is given here; in the data, active means inhibition above about 50%; inactive means the rest.

The nature of the test: Mycobacterium tuberculosis growth inhibition, primary screen (AID 1259343). The note with it: inhibition: at 10 µM, stronger effect = higher value; outcome: 10 uM.
Take `Cc1cccc(OCCCn2c(=O)oc3ccccc32)c1`: the inhibition is -23.7%.
Then `Cc1cccc(C(=O)Nc2cc(C3CC3)nn2-c2nc(C)c(C)c(=O)[nH]2)c1`, with 99.3% (active).
Turning to `Cc1ccc(S(=O)(=O)NC(C)c2ccc(Cl)cc2Cl)s1` (stereo unspecified), the inhibition was 42.2%.
For the compound `C=Cc1ccc(Cn2c(C)c(C(=O)Nc3ccc(OC)c(OC)c3)sc2=O)cc1`, the inhibition was -5.14%.
Take `COc1cccc(-c2ccccc2NC(=O)C2CCN(CC3CC=CCC3)CC2)c1` (stereo unspecified): the inhibition was 84% (active).
Under `O=C(NC1CCCCC1)c1c(O)nc2ccccn2c1=O` stands 42.4%; under `O=C(CCC(F)(F)F)N1CCCC(CCc2ccc(F)cc2F)C1` (stereo unspecified), 66% (active); under `O=C(O)c1cc([N+](=O)[O-])ccc1NCCCc1ccccc1`, -0.63%.
Under `CC(C)CCn1c(N2CCCCC2)nc2c1c(=O)n(C)c(=O)n2C` stands -32.3%; under `COc1cccc(CN2CCC(C(=O)Nc3ccc(Oc4ccccc4F)cc3)CC2)c1`, 62.3% (active).
Regarding `O=C1Nc2ccc(Br)cc2C12Nc1ccccc1S2` (stereo unspecified), the inhibition was 5.83%.
Then `Cc1cc(Oc2ccc(C(=O)O)cn2)ccc1C(C)C`, with 59.3% (active).
Consider `CCn1c(SCC(=O)Nc2ccc(I)cc2)nnc1-c1ccco1`, for which the inhibition is 10.3%.
Turning to `O=S(=O)(c1cccc(Br)c1)N1CCCN(c2ncc(C(F)(F)F)cc2Cl)CC1`, the inhibition is 45%.
`O=C(c1ccc(F)c(F)c1F)N1CCC(Cc2ccc(-n3cccc3)cc2)CC1`: the inhibition is 56.5% (active).
Under `CN(C)CC[C@H](c1ccc(Cl)cc1)c1ccccn1` stands 35.8%.
Under `Cc1nc(CSCC(=O)Nc2ccc(C)c(Cl)c2)no1` stands 39.4%.
Take `CCOC(=O)c1ccc(N=Cc2c(O)[nH]c(=O)[nH]c2=O)cc1`: the inhibition was 73.1% (active).
For `CCn1cc(NC(=O)c2cc3ccc(C(C)(C)C)cc3[nH]2)ccc1=O`, the inhibition is -0.51%.
Then `CNC(=O)c1ccc(CN(C)c2ccc(C(F)(F)F)cn2)cc1`, with 56.7% (active); and `COc1cccc(Nc2nc(C(N)CCc3ccccc3)cs2)n1` (stereo unspecified), with 82.2% (active); and `COc1ccc(OCc2nc(CSCc3ccc(F)cc3)cs2)cc1`, with 50.8% (active).
Then `CCOC(=O)CNC(=O)CSc1ncnc2c1nnn2Cc1ccccc1`, with -26.6%; and `CN(C)c1ccc(C=Cc2ccc3c4ccccc4ccc3[n+]2-c2ccccc2)cc1`, with -1.83%; and `FC(F)(F)c1nnc2ccc(NCCC3CCCC3)nn12`, with 18%.
With `CCOC1=CC(=O)N(Cc2ccccc2)C1`, the inhibition was 48.1%.
Then `CCOC(=O)CSc1ncnc2c1nnn2Cc1ccc(Cl)cc1`, with -17.6%; and `O=C(NN1CCOCC1)c1ccc(Oc2ccc(F)cc2)cc1`, with 89.4% (active).
Then `O=C(Nc1n[nH]c(=S)s1)c1cccs1`, with 103% (active).
As for `CCCc1cc(=O)[nH]c(-n2nc(C)cc2NC(=O)Cc2cccc3ccccc23)n1`, the inhibition is 100% (active).
Under `COc1ccc(COc2ccccc2NC(C)=O)cc1Br` stands 36.3%; under `O=c1nc(SCc2cccc(C(F)(F)F)c2)nc2ccccn12`, -26.8%.
Then `CC1CC(N2CCN(c3nccs3)CC2)C(=O)O1` (stereo unspecified), with 2.21%; and `Cc1cc(C(=O)N2CCCC(C(=O)c3ccc(-c4ccccc4)cc3)C2)no1` (stereo unspecified), with 79.4% (active).
As to `Cc1oc(-c2cc3c(cc2Cl)OCO3)nc1CN(C)Cc1ccc(C(F)(F)F)cc1`, the inhibition is 46.8%.
`CC(Cc1ccco1)NC(=O)c1cc2c(s1)CCC2` (stereo unspecified): the inhibition was 93.1% (active).
Turning to `Cc1ccccc1N=C1NN=C(c2ccccc2F)CS1`, the inhibition was 68.3% (active).
Under `CC(=O)Nc1ccc(Sc2nc(C)cc(C)c2C#N)cc1` stands -11.9%.
Turning to `O=C(Nc1ccc(Oc2ccccc2)nc1)C1CCN(C(=O)c2cccs2)CC1`, the inhibition is 77.1% (active).
Then `O=C(Nc1ccc(F)cc1F)N1CCC(Cc2ccc(-n3cccc3)cc2)CC1`, with 51% (active).
Under `Cc1c(N)c(C)c([N+](=O)[O-])c(C)c1[N+](=O)[O-]` stands -53.9%.
Under `CC(C)Cc1nc(CS(=O)(=O)C/C=C/c2ccccc2)no1` stands 43.6%; under `CC(C)c1cc(C(=O)N2CCCC(C(=O)Nc3cccc(-c4ccc(F)cc4)c3)C2)on1` (stereo unspecified), 83.1% (active); under `Cc1ccc(Cn2nnc3c(SCC(=O)OCc4ccccc4)ncnc32)cc1`, 84.7% (active).
On to `CCCNC(=O)CN1CCc2cc(Br)ccc21`, for which the inhibition was 74.1% (active).
Turning to `CN1C(=CC=NNc2nc3ccccc3s2)C(C)(C)c2ccccc21`, the inhibition is 97% (active).
Consider `O=C(NCC(O)COc1ccc(C(F)(F)F)cc1)c1ccccc1Cl` (stereo unspecified), for which the inhibition is 22.8%.
For `c1cc2c(c(-c3cccc4[nH]ccc34)c1)CCNC2`, the inhibition is 73.2% (active).
Then `CCCSc1nnc(-c2c(Cl)c(CC)nn2C)s1`, with 52.5% (active); and `O=C1NC(=O)N(C2CCCCC2)C(=O)C1=CC=Cc1ccco1`, with 19.5%.
For the compound `CC(C)(C)C1CCC(CN2CC(O)C(N3CCCC3)C2)CC1` (stereo unspecified), the inhibition was 41.1%.
Under `COC(=O)c1c(C)oc2ccc(OCC(=O)c3ccc(F)cc3)cc12` stands 87.5% (active); under `O=C(CSc1nnc(CCn2ccc(=O)[nH]c2=O)o1)N1CCc2ccccc2C1`, 4.33%.
Under `CC(C)c1cc(=O)[nH]c(-n2nc(-c3cccs3)cc2NC(=O)COc2ccccc2F)n1` stands 100% (active); under `Fc1ccc(Cl)cc1Oc1ccc2c(C3CC3)noc2n1`, 61.4% (active).
Then `COCC(O)CN(C)C(=O)c1ccc(Oc2cccc(Br)c2)nc1` (stereo unspecified), with 85% (active); and `CCc1c(C)nc(-c2ccc(OC)cc2)nc1N1CCNCC1`, with 42.7%; and `Brc1ccc(-n2nc(-c3ccccc3)n[n+]2-c2nnn[n-]2)cc1`, with 49.9%.
As to `C=C(C)Cn1c(SCCCC)nc2c1c(=O)[nH]c(=O)n2C`, the inhibition was -35.9%.
As for `OC1(c2ccc(OCc3ccccc3)cc2)CCOCC1`, the inhibition was 30.5%.
Under `Cc1ccc(C(=O)NCCN(C)c2ccccc2)c(C)c1` stands 35.9%; under `Cc1cccc(-c2ccc(NC(=O)C3CCN(C(=O)CCc4ccncc4)CC3)cc2)c1`, 85% (active); under `CN1CCc2c(sc(NC(=O)c3ccc(F)cc3)c2-c2nc3ccccc3s2)C1`, 31.8%.
With `C=CCN=c1scc(-c2ccccc2F)n1N=Cc1ccc2c(c1)OCCO2`, the inhibition is 9.72%.
Then `c1ccc2[nH]c(CCC3CCCCC3)nc2c1`, with -43.3%.
Under `CN(Cc1cc(-c2ccncc2)no1)Cc1cc2ccccc2o1` stands 23.3%.

Usually inhibition stands for the drop in the measured response relative to a control, in per cent.

The record behind these values is PubChem BioAssay AID1259343 (VanderVen Lab, College of Veterinary Medicine, Cornell …, 2017).
